Measured values taken from PubChem BioAssay AID652042 (Broad Institute, 2013).
Out of some 1,100 compounds screened, about 350 (32%) were called active. No rule for the calls is given here. The list is a sample of the results. Potency and affinity values are given separately.

Assay: viability loss in CEM21 cells – cell-based, CellTiter-Glo luminescence, cherry-picked, cytotoxicity control for viral fusion inhibitor project, dose response (AID 652042)
Conditions: CellTiter-Glo ATP luminescence, 24 h; series mostly up to 35 µM; activity change, negative = cytotoxicity: at the top concentration

Compound	activity change, negative = cytotoxicity
C[C@H](CO)N1C[C@H](C)[C@H](CN(C)CC2CC2)Oc2ccc(NC(=O)Nc3ccc4c(c3)OCO4)cc2CC1=O	-1.32% (inactive)
CC(C)NC(=O)Nc1ccc2c(c1)CC(=O)N([C@H](C)CO)C[C@H](C)[C@H](CN(C)S(=O)(=O)c1cccs1)O2	1.85% (inactive)
C[C@H]1CN([C@@H](C)CO)C(=O)c2cc(NC(=O)Nc3ccc4c(c3)OCO4)ccc2O[C@H]1CN(C)S(=O)(=O)c1ccc(F)cc1	-0.195% (inactive)
C[C@H](CO)N1C[C@H](C)[C@H](CN(C)S(=O)(=O)c2ccc(Cl)cc2)Oc2ccc(NC(=O)Nc3ccc4c(c3)OCO4)cc2C1=O	-8.62% (inactive)
COc1ccc(S(=O)(=O)Nc2ccc3c(c2)CC(=O)N([C@H](C)CO)C[C@H](C)[C@H](CN(C)S(=O)(=O)c2ccc(F)cc2)O3)cc1	-0.109% (inactive)
COc1ccc(NC(=O)Nc2ccc3c(c2)CC(=O)N([C@@H](C)CO)C[C@H](C)[C@H](CN(C)S(=O)(=O)c2cccs2)O3)cc1	-13.2% (inactive)
C[C@H](CO)N1C[C@H](C)[C@H](CN(C)S(=O)(=O)c2ccccc2)Oc2ccc(NC(=O)Nc3ccccc3)cc2CC1=O	-19.4% (inactive)
COc1ccc(CN(C)C[C@@H]2Oc3ccc(NC(=O)Nc4ccc(OC)cc4)cc3C(=O)N([C@H](C)CO)C[C@@H]2C)cc1	-7.84% (inactive)
COc1ccc(Cl)cc1CC1(C)C(=O)Nc2ccc(S(=O)(=O)NC3CCCCC3)cc21 (configuration not stated)	-10.2% (inactive)
O=C(c1ccccc1)N1CCC(c2nc(-c3ccc(S(=O)(=O)NCC4CCCO4)cc3)no2)CC1 (configuration not stated)	-19.1% (inactive)
CC1CCN(C(=O)c2ncn3c2C(=O)N[C@H](C)C3)CC1	-0.958% (inactive)
Cc1nc2ncnn2c(N2CCCC(C(=O)Nc3ccc4c(c3)CCC4)C2)c1C (configuration not stated)	-9.92% (inactive)
O=C(Nc1ccc2c(c1)CCC2)C1CCN(c2c3c(nc4ncnn24)CCC3)CC1	-17.5% (inactive)
Oc1ccc(CNc2ccccc2F)c2cccnc12	-29.9% (inactive)
N#C/C(=N\Nc1ccc(Cl)cc1)C(=O)c1ccccc1	-32.3% (inactive)
O=C1c2cccc(OCc3ccc(F)cc3)c2CCN1Cc1ccccc1	-13.1% (inactive)
NC(=S)c1ccc(OCCCc2ccccc2)cc1	-14.8% (inactive)
C[C@@]12C(=O)N(CCc3c[nH]c4ccccc34)CC(=O)N1[C@H]1c3ccccc3OC[C@@H]1[C@@H]2c1ccccc1	-17.1% (inactive)
C[C@@]12C(=O)N(CC3CCCO3)CC(=O)N1[C@H]1c3cc(Cl)ccc3OC[C@@H]1[C@@H]2c1ccccc1 (some centres not stated)	-8.94% (inactive)
COC(=O)CCn1nnc(-c2ccc(C(C)C)cc2)n1	6.71% (inactive)
COCC(=O)Nc1ccc2c(c1)C(=O)N(C)[C@H]1CC[C@H](CC(=O)NC3CCCC3)O[C@H]1CO2	-2.95% (inactive)
CC1=CC(C)(C)N(C(=O)c2ccccc2)c2ccc(C)cc21	-13.1% (inactive)
